# Screening data as filed in PubChem.
# Shown are actives, neighbours in structure and some others; about 3.4% of the full set was active somewhere.
# miR-122 sensor – blocks miR-122 activity in Huh7 sensor cells; Huh7 miR-122 Renilla luciferase sensor, 48 h; neutral wells = 0, positive control = 100; activation (reporter increase), % at 12.5 µM; actives 0.3% (n = 340,000);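 active = mean replicate activation score at least 90 and every replicate individually at or above 90; inconclusive = only one of the two criteria met; inactive = neither criterion met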;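 note: higher luciferase means less miR-122 activity so hits act as miR-122 inhibitors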
# HIV Env fusion – blocks HIV Env-driven cell-cell fusion; inhibition, % at 12.3 µM; HeLa-JRFL Env/CEM21 cell fusion, luciferase; AID 651610; actives 1.1% (n = 360,000);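 active = mean replicate inhibition score of at least 50 and every replicate individually at or above 50; inconclusive = only one of the two criteria met; inactive = mean below 50 and not all replicates reaching 50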;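 note: 0% = plate neutral controls and 100% = maraviroc near 300 nM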
# MITF act – increases MITF-driven TRPM1 promoter luciferase signal; SK-MEL-5 TRPM1-promoter luciferase, 24 h; % of positive control, neutral wells = 0; activation, % at 12.5 µM; actives 0.75% (n = 300,000);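 active = mean activation of at least 80% with every replicate also reaching 80%; inconclusive = mean reaches 80% but some replicate falls short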;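 note: 0% = neutral control wells and 100% = parthenolide positive control wells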
# Wnt bcat act – Wnt/beta-catenin pathway activation | Wnt/beta-catenin reporter cell assay, activator, plate reader | activation, % at 9.35 µM | actives 1.2% (n = 300,000) | AID 743398; in the data active = activation above about 30%, passing the limit was not always enough; inconclusive = no clear call, values can overlap the other calls;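 note: 0% = neutral control wells and 100% = positive control wells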
# esBAF inh – blocks esBAF chromatin remodeling in mouse ES cells | actives 2% (n = 350,000) | Bmi1-luciferase knock-in reporter, 24 h; 100% = twice the neutral-well signal | AID 602393 | reporter increase, % at 12.5 µM; in the data active = activation above about 40%; inconclusive = no clear call, values can overlap the other calls;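 note: 0% = median of the plate's neutral control wells and 100% = double that signal; a rise in the Bmi1 reporter signal indicates esBAF inhibition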
# The depositor's hits bear a star; ? = inconclusive; · = not tested or not shown; [ ] = dose if it differs, or a comment.
SMILES,miR-122 sensor,HIV Env fusion,MITF act,Wnt bcat act,esBAF inh
N#Cc1c(NC(=O)c2ccc(Cn3cc(Br)cn3)o2)sc2c1CCCCC2,11,·,23,·,44*
CC(=O)c1cccc(Nc2ccc(Br)cc2)c1,1,-85,·,18,54*
CN1C(=O)c2cc(NC(=O)C3CC3)ccc2OC[C@H]2O[C@@H](CC(=O)NCCN3CCCC3)CC[C@H]21,-12[16.7 µM],·,·,·,3
O=C(Nc1cccc(Cl)c1)NC1(C(=O)NCc2cccs2)CCCCC1,8,·,10,-3,7
CCOC(=O)N(NC(=O)C(O)(CC(C)C)CC(C)C)c1ccccc1,·,-4,3,-6,·
CN1C(=O)c2cc(NC(=O)Cc3cccs3)ccc2OC[C@H]2O[C@H](CC(=O)NCC3CC3)CC[C@H]21,3[16.7 µM],11[16.7 µM],·,·,0
CCc1sc(N2C(=O)C3C4CCC(C4=C(C)C)C3C2=O)nc1-c1ccccc1 (centres undefined),-7,-48,-4,·,54*
O=C(Nc1ccc(Cl)cc1Cl)c1ccc2c(=O)n3c(nc2c1)CCC3,-2,-85,?,42*,43*
CCOC(=O)C1=C[C@@H](C2CCCC2)N(S(=O)(=O)c2ccc([N+](=O)[O-])cc2)[C@H]1c1ccccc1,19,55*,·,-1,-9
C#CCN(C[C@@H]1[C@@H](OC(=O)NC2CC2)[C@@H](OC(=O)NC2CC2)CN(C(=O)OC(C)C)N1C(=O)OC(C)C)S(=O)(=O)c1ccc(C)cc1,78,9,·,-2,-2
O=C(C(Cc1ccccc1)N1C(=O)c2ccccc2C1=O)N1c2ccccc2CCc2ccccc21 (centres undefined),·,66*,-15,0,·
O=c1sc(/C=N/Nc2ccccc2)c(Cl)n1Cc1ccccc1,·,-11,56,46*,·
CCOC(=O)c1cnc2ccc(C)cc2c1Sc1ccc(F)cc1,-8,·,26,-5,32
CCn1c(SCC(=O)N2CCN(c3ccccc3)CC2)nnc1-c1c[nH]c2ccccc12,-4,65*,·,-4,15
O=C(Nc1ccc(Cl)cc1)c1csc(COCCO)n1,-1,-19,·,13,53*
COC(=O)[C@@H](CC(C)C)N(Cc1ccccc1)S(=O)(=O)N(Cc1ccccc1)[C@@H](CC(C)C)C(=O)OC,0,85*,-10,-11,-3
C[C@H]1CCCCO[C@@H](CN(C)Cc2ccc(C(=O)O)cc2)[C@@H](C)CN([C@@H](C)CO)C(=O)c2cc(NS(=O)(=O)c3ccc(Cl)cc3)ccc2O1,7[16.7 µM],-1[16.7 µM],·,·,-1
CN(C)CC(=O)Nc1ccc2c(c1)[C@H]1C[C@@H](CC(=O)NCc3cccc(F)c3)O[C@H](CO)[C@H]1O2,-3[16.7 µM],3[16.7 µM],·,·,-1
O=C(O)CSc1ncnc2c1oc1ccccc12,4,·,-2,0,-10
Cc1nc(-c2cccc(NS(C)(=O)=O)c2)cs1,0,·,3,0,2
COc1ccc(COC(=O)C2=C(C)NC(=O)NC2c2ccc(O)cc2)cc1 (centres undefined),4,-6,·,-2,5
Cc1ccc(C(=O)NCCn2cc(SCC(=O)Nc3nnc(C)s3)c3ccccc32)cc1,-3,-90,·,-5,58*
CCc1cccc(NC(=O)c2sc3nc4n(c(=O)c3c2C)CCC4)c1,·,-18,95*,14,63*
O=C(c1cc(COc2ccc(F)cc2Cl)on1)N1CCCCCC1,-6,-111,144*,27,95*
C[C@@H]1CCCCO[C@H](CN(C)C(=O)CCCN(C)C)[C@@H](C)CN([C@@H](C)CO)C(=O)c2cc(NC(=O)c3ccccc3)ccc2O1,-4[16.7 µM],-12[16.7 µM],·,·,1
SMILES,miR-122 sensor,HIV Env fusion,MITF act,Wnt bcat act,esBAF inh
COc1ccccc1-c1nc(SCC(=O)Nc2ccccc2)n[nH]1,·,-2,-16,3,-8
O=C(c1ccc(Cl)c(Cl)c1)N1CCC(=O)N(C(COCc2cccc(Cl)c2)Cc2ccccc2)CC1 (centres undefined),-4,91*,-8,-5,2
O=C(COc1ccc(N2C(=O)c3ccccc3C2=O)cc1)c1ccccc1,·,0,4,-5,·
COc1cc(OC)c(C(=O)Nc2ccc3ccccc3c2)cc1OC,3,·,72,·,54*
COc1cc(/C=C/c2ccc3cccc(O)c3n2)cc(OC)c1OC,-22,-465,-78,65*,14
CC(C)N=C1NN=C(c2cccs2)CS1,·,-19,35,4,·
O=C(Nc1ccccc1)Nc1ccc2nnsc2c1,0,-24,?,24,73*
O=C(Nc1ccccc1)N[C@H]1CC[C@@H](CCNC(=O)c2ccccc2F)O[C@@H]1CO,·,-1[16.7 µM],·,·,-4
Cc1ccc(NC(=S)N=Nc2c(O)[nH]c3ccccc23)cc1,·,15,-2,16,·
CC(C)CC#Cc1ccc2c(c1)O[C@H](CN(C)C(=O)c1cccc(F)c1)[C@@H](C)CN([C@H](C)CO)S2(=O)=O,30[16.7 µM],-18[16.7 µM],·,·,0
N#Cc1c(NC(=O)c2ccncc2)sc2c1CCC2,-7,·,15,7,·
Cc1cccc(CN2CCSCCS2(=O)=O)c1,·,61*,·,-1,·
Cc1ccc(C(=O)Nc2nc(-c3ccc4c(c3)OCCO4)cs2)o1,-3,-5,·,-1,20
CCC(=O)Nc1cc(C(=O)OCC(=O)c2ccccc2)ccc1C,·,15,77,35*,·
Cc1ccc2nc(Cl)c(/C=C/C(=O)c3ccco3)cc2c1,·,-136,·,1,50*
Cc1cc(Nc2ccccc2)n(-c2ccc(C(=O)O)cc2)n1,-5,12,5,0,·
CC(=O)c1cccc(NC(=S)NC(=O)c2ccc(Br)cc2)c1,15,-143,58,·,·
COc1ccc(NC(=O)N(C)C[C@H]2OCCCC[C@@H](C)Oc3ccc(NS(C)(=O)=O)cc3C(=O)N([C@@H](C)CO)C[C@H]2C)cc1,1[16.7 µM],-14[16.7 µM],·,·,-1
COc1ccc(NC(=O)NCCN2C(=O)C3C4C=CC(C4)C3C2=O)cc1 (centres undefined),·,1,36,24,58*
Cc1cc(C)n(CC(C)NC(=O)c2cc(COc3ccc(F)c(F)c3)on2)n1 (centres undefined),7,-23,67,12,62*
CN1C(=O)CSc2ccc(NC(=O)Nc3ccccn3)cc21,·,·,143*,1,·
COC(=O)[C@H]1C[C@@]2(O)CN(S(=O)(=O)c3ccc(C)cc3)C[C@@]2(OC(=O)NC2CC2)C[C@H]1C(=O)OC,-2,-117,·,-3,-6
Cc1cc(N2CCCC2)ccc1/C=C1/C(=O)N(C)C(=S)N1C,1,-145,-30,-2,13
C[C@H](CO)N1C[C@H](C)[C@H](CN(C)Cc2ccccc2)OCCCC[C@H](C)Oc2ccc(NC(=O)Nc3ccccc3)cc2C1=O,8[16.7 µM],75*[16.7 µM],·,·,-11
